hNpr1 antagonist: Natriuretic polypeptide receptor (hNpr1) antagonism - Primary qHTS; HEK293 hNpr1 GloSensor cGMP, ANP-stimulated luminescence; Potency, µM (top dose mostly 46.3 µM), most hits filed as inhibitors; 76,000 compounds, 1.6% hits; AID 1347048, 2019; calls by dose curve; note: nearly all actives have a fitted effect of over 60% in size
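HEK293 cells stably expressing human Npr1 and cGMP GloSensor pGS-40F, loaded 2 h with 2% GloSensor reagent, given compound 30 min at room temperature. Luminescence read before and 20 min after 0.1 nM hNppA.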
3T3 cytotox: Cytotoxic Profiling in NIH 3T3 Cell Line of Diverse Libraries Using Quantitative High-Throughput Screening | NIH 3T3 viability, CellTiter-Glo ATP luminescence, 48-72 h | Potency, µM (titrated, usually from 96.7 µM), actives largely listed as inhibitors | 94,000 compounds, 4.3% hits | AID 1345082, 2018; note: nearly all actives have a fitted effect of over 55% in size
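Mouse fibroblast NIH 3T3 cells, 400 per well, received compound via pintool and were incubated for 48 or 72 hr prior to CellTiter-Glo ATP luminescence measurement.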
HEK293 tox: Cytotoxic Profiling in HEK 293 Cell Line of Diverse Libraries Using Quantitative High-Throughput Screening | HEK 293 viability, ATP luminescence (CellTiter-Glo), 48-72 h | Potency, µM (doses to about 115 µM), hits mostly inhibitors | 94,000 compounds, 6.6% hits | AID 1345083, 2018; note: nearly all actives have a fitted effect of over 60% in size
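HEK 293 seeded at 250 cells/well receive compound via pintool. After 48 or 72 hr at 37 degree Celsius, 5% CO2 and 95% humidity, CellTiter-Glo is dispensed and luminescence read following 10 min at room temperature.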
FLuc inh: Firefly luciferase inhibition profiling of diverse chemical library using quantitative high-throughput screening. Potency, µM (top dose mostly 115 µM), hits mostly inhibitors. purified P. pyralis luciferase, luminescence, biochemical. Luciferin 4-monooxygenase (Photinus pyralis), P08659. 76,000 compounds, 2.5% hits; note: nearly all actives have a fitted effect of over 65% in size
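Luminescence read by CCD imaging after purified firefly luciferase (10nM final) was added to substrate buffer holding 10uM D-luciferin and 10uM ATP, pH 7.5, pre-dosed with compound.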
GPT2 inh: Primary qHTS assay for inhibitors of Glutamate pyruvate transaminase 2 (GPT2) | Recombinant GPT2, coupled pyruvate oxidase/HRP Amplex Red fluorescence | Potency, µM (doses to about 57.7 µM), hits mostly inhibitors | Alanine aminotransferase 2 (Homo sapiens), Q8TD30 | 100,000 compounds, 0.25% hits | AID 1671188, 2021; note: nearly all actives have a fitted effect of over 60% in size
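GPT2 10ng/uL, a-KG 250uM, L-Ala 2mM, HEPES pH7.5 + 0.0001% Tween; 30 min RT. Then Amplex mix (PO/HRP/ThPP), 30 min RT dark, fluorescence. AOA 50uM used as positive control.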
Npr1 antag conf: Natriuretic polypeptide receptor (hNpr1) antagonism - Confirmation. shares compounds with hNpr1 antagonist. HEK293 hNpr1 cGMP GloSensor luminescence, ANP-stimulated. Potency, µM (highest dose often 57.6 µM), most hits filed as inhibitors. 1,400 compounds, 76% hits; calls by dose curve; note: nearly all actives have a fitted effect of over 70% in size
NPR2 antag: Natriuretic polypeptide receptor (hNpr2) antagonism - Subtype selectivity assay | shares compounds with hNpr1 antagonist | HEK293 hNpr2 GloSensor cGMP luminescence, CNP-stimulated | AID 1347046, 2019 | Potency, µM (top dose mostly 57.6 µM), hits mostly inhibitors | 1,400 compounds, 67% hits; calls by dose curve; note: nearly all actives have a fitted effect of over 70% in size
FLuc counter: Natriuretic polypeptide receptor (hNpr1) antagonism - Confirmation firefly luciferase (FLuc) inhibition counterscreen | shares compounds with hNpr1 antagonist | purified FLuc enzyme, luminescence, Km substrate | Potency, µM (doses to about 57.6 µM), usual class: inhibitors | 1,400 compounds, 0.7% hits
GloSensor cGMP: Natriuretic polypeptide receptor (hNpr1) antagonism - Counterscreen GloSensor control cell line; AID 1347051, 2019; Potency, µM (highest dose often 57.6 µM), usual class: inhibitors; 1,400 compounds, 69% hits; shares compounds with hNpr1 antagonist; HEK293 GloSensor cGMP, SNP-stimulated, luminescence; calls by dose curve; note: nearly all actives have a fitted effect of over 70% in size
Each line names hits and unclear results; the compound was inactive in the other large screens (follow-up assays come after a bar, where shown). In the library only some 10% were active in any assay of this set; here they are far more common. Unless noted, calls come from the whole dose curve; as a rule, active = well fitted curve in the direction sought with a large enough effect; inconclusive = small, poorly fitted or top-dose-only effect, or another doubt; inactive = no such curve, though single readings can be large; an effect the other way counts as inactive or inconclusive.

O=C(NCc1cccnc1)C1CCCN(Cc2cccc(-c3ccc(F)cc3F)c2)C1 (stereo not drawn)	3T3 cytotox inconclusive, HEK293 tox inconclusive (no result: hNpr1 antagonist, FLuc inh)
COc1ccc(C(=O)NCc2nnc3ccc(-c4ccc(Cl)cc4)nn23)c(C)c1	HEK293 tox inconclusive
O=C(O)CCC(=O)N1Cc2ccccc2CC2(CCCN(Cc3ccccc3)C2)C1 (stereo not drawn)	none (no result: hNpr1 antagonist, FLuc inh)
COc1ccc(OCC(=O)N2CCC(Cc3nc(-c4ccc(F)cc4)no3)CC2)cc1	hNpr1 antagonist 5.62µM, 3T3 cytotox inconclusive, HEK293 tox inconclusive | Npr1 antag conf 4.32µM | NPR2 antag 6.11µM | FLuc counter inactive | GloSensor cGMP 3.85µM
O=C(NCC1CCCO1)c1cc(-c2ccccc2F)cc2c1OCCN2Cc1cccnc1 (stereo not drawn)	3T3 cytotox inconclusive, HEK293 tox inconclusive
CCN(CC)C(=O)c1cc2c(s1)CCC(C(=O)Nc1ccc(OC)c(F)c1)C2 (stereo not drawn)	hNpr1 antagonist 13µM, 3T3 cytotox inconclusive, HEK293 tox inconclusive | Npr1 antag conf 24µM | NPR2 antag 22µM | FLuc counter inactive | GloSensor cGMP 24µM
Cc1ccc(CNC(=O)C2CCN(c3cc(C(F)(F)F)ncn3)CC2)cc1	hNpr1 antagonist 13µM, HEK293 tox inconclusive | Npr1 antag conf 24µM | NPR2 antag 22µM | FLuc counter inactive | GloSensor cGMP 19µM
Cc1ccc([S+](=O)([O-])N2CCC(C(=O)N3CCC4(CC3)CC(=O)Nc3ccccc3O4)CC2)cc1	3T3 cytotox inconclusive, HEK293 tox inconclusive (no result: hNpr1 antagonist, FLuc inh)
COCc1cc(N2CCc3onc(-c4cccc5ccccc45)c3C2)ncn1	hNpr1 antagonist 13µM, 3T3 cytotox inconclusive, HEK293 tox 35µM | Npr1 antag conf 22µM | NPR2 antag inconclusive | FLuc counter inactive | GloSensor cGMP 24µM
CSc1ccc(-c2cccc(C(=O)NCCNC(=O)c3ccc(F)cc3)c2)cc1	3T3 cytotox inconclusive, HEK293 tox inconclusive (no result: hNpr1 antagonist, FLuc inh)
O=C(Nc1ccc(-c2cccc(F)c2)cc1)C1CCCN(C(=O)c2ccncc2)C1 (stereo not drawn)	hNpr1 antagonist 7.1µM, 3T3 cytotox inconclusive, HEK293 tox 14µM | Npr1 antag conf 14µM | NPR2 antag 15µM | FLuc counter inactive | GloSensor cGMP 11µM
CCCCCC(=O)Nc1nc2c(s1)C[C@@H]1[C@](C)(CO)[C@H](O)CC[C@@]1(C)[C@@H]2CC(=O)NC1CCCC1	3T3 cytotox inconclusive
O=C(Cn1ccn2nc3c(c2c1=O)CCCC3)Nc1ccccc1	HEK293 tox inconclusive
c1ccc(CN2CCNc3cnc(Nc4ccncn4)cc3C2)cc1	3T3 cytotox inconclusive, HEK293 tox inconclusive, GPT2 inh inconclusive
O=C(C[C@H]1NC(=O)c2ccccc2NC1=O)Nc1ccncc1	none
COc1ccc(CN2C(=O)[C@@H]3C[C@@H](CN3C3CCC3)Oc3ccccc32)cc1	hNpr1 antagonist inconclusive, 3T3 cytotox 32µM, HEK293 tox inconclusive | Npr1 antag conf inactive | NPR2 antag inconclusive | FLuc counter inactive | GloSensor cGMP inactive
O=C(Nc1cccc2ccccc12)O[C@@H]1CO[C@H]2[C@@H]1OC[C@@H]2Nc1nccc(-c2cccc(F)c2)n1	3T3 cytotox inconclusive, HEK293 tox 40µM | Npr1 antag conf inconclusive | NPR2 antag inconclusive | FLuc counter inactive | GloSensor cGMP inactive
CCCCCC(=O)N1CCC(=O)N(CCOC)C[C@H]2COc3ccccc3[C@H]21	3T3 cytotox inconclusive (no result: hNpr1 antagonist, FLuc inh, GPT2 inh)
c1ccc(O[C@H]2COCCN(Cc3ccc(-c4ccccc4)cc3)C2)cc1	3T3 cytotox inconclusive
O=C(NCCc1ccccn1)c1cc2n(n1)CC(c1ccc(Br)cc1)OC2 (stereo not drawn)	hNpr1 antagonist 11.2µM, 3T3 cytotox inconclusive, HEK293 tox inconclusive | Npr1 antag conf 21.7µM | NPR2 antag 24.3µM | FLuc counter inactive | GloSensor cGMP 24.3µM
COc1ccc(-c2noc(CC3CCN(C(=O)c4cc(F)ccc4F)CC3)n2)cc1	hNpr1 antagonist 7.1µM, 3T3 cytotox inconclusive, HEK293 tox inconclusive | Npr1 antag conf 6.9µM | NPR2 antag 6.9µM | FLuc counter inactive | GloSensor cGMP 4.3µM
O=C(c1ccc(F)cc1)N1CCCC2(CNc3ncccc3[S+](=O)([O-])N2)C1 (stereo not drawn)	none (no result: hNpr1 antagonist, FLuc inh, GPT2 inh)
CN1CCCN(C(=O)c2cn3ccnc(-c4ccccc4)c3n2)CC1	none
CC1=NS(=O)(=O)N(C)C=C1C(=O)OCc1nc(-c2cccc(C)c2)no1	hNpr1 antagonist 11.2µM, 3T3 cytotox inconclusive, HEK293 tox inconclusive | Npr1 antag conf 15.3µM | NPR2 antag 13.7µM | FLuc counter inactive | GloSensor cGMP 13.7µM
COc1ccc(CN2C(=O)[C@@H]3C[C@@H](CN3C3CCCC3)Oc3ccccc32)cc1	hNpr1 antagonist inconclusive, 3T3 cytotox inconclusive, HEK293 tox inconclusive | Npr1 antag conf inactive | NPR2 antag inconclusive | FLuc counter inactive | GloSensor cGMP inactive
COC[C@@H]1[C@H](C(=O)NCCn2ccnc2C)CCCN1Cc1ccccc1	none (no result: hNpr1 antagonist, FLuc inh)
Cc1cn2nc(C(=O)Nc3ccc(Cl)cc3)cc2c(N(C)Cc2ccccc2)n1	none
CC1=C[C@@H](CNC(=O)C2CC2)[C@H](C(C)C)C[C@H]1Cc1nc2ccccc2n1C	hNpr1 antagonist 25.1µM, 3T3 cytotox 100µM, HEK293 tox 44.7µM | Npr1 antag conf 31.4µM | NPR2 antag 35.3µM | FLuc counter inactive | GloSensor cGMP 25µM
COc1ccc(CN2CC(C)(NC(C)=O)C2)c2ccccc12	HEK293 tox inconclusive
CCNC[C@H]1O[C@H](Cc2cc(-c3ccc(F)cc3)on2)CC[C@@H]1O	hNpr1 antagonist inconclusive, 3T3 cytotox inconclusive, HEK293 tox inconclusive, FLuc inh inconclusive | Npr1 antag conf inconclusive | NPR2 antag inactive | FLuc counter inactive | GloSensor cGMP inconclusive
CCN(CC)C(=O)N1CC(Oc2ccc(-c3noc(COC)n3)cc2)C1	hNpr1 antagonist 10µM, 3T3 cytotox inconclusive, HEK293 tox inconclusive | Npr1 antag conf 9.68µM | NPR2 antag 8.62µM | FLuc counter inactive | GloSensor cGMP 6.85µM

Screening results: PubChem, National Center for Advancing Translational Sciences (NCATS)
